# Results from PubChem BioAssay (Tox21).
# Inconclusive results are not listed. Unmarked numbers belong to inactive results. Activity calls are given as the source filed them. The call rests on the fitted dose curve; in most records, active means well fitted cell-killing curve with a large enough effect in the repeat runs; inconclusive means weak or mixed curves, or effect the other way; inactive means flat fitted curve, though single readings scatter.
# Test: cAMP Responsive Elements (CRE) small molecule antagonists, cell-based qHTS assay: qHTS cell viability counter screen (AID 2060913); further: nearly all actives have a fitted effect of over 40% in size
# Details: CRE-bla HEK293T viability, CellTiter-Glo luminescence, 5 h; series mostly up to 92.4 µM; viability change, negative = cytotoxic: at the top concentration
# Excerpt: U.S. Tox21 Program National Center for Advancing Translational Sciences [NCATS] Division of Preclinical Innovation [DPI] U.S. Environmental Protection Agency [EPA] National Institutes of Environmental Health Sciences [NIEHS] National Toxicology Program [NTP] U.S. Food and Drug Administration [FDA] Tox21 Assay Overview: CREB (cyclic-AMP Responsive Element Binding Protein) is a cellular transcription factor. It binds to certain DNA sequences called cAMP Responsive Elements (CRE) and regulates the transcription of the genes. […] This cell line can be used to find agonists/antagonists of the cyclic AMP signaling pathway. The activation of the report gene under culture conditions can be detected by fluorescence intensity. This cell line has been used to screen the Tox21 10K compound library to identify agonists that induce oxidative stress. The cytotoxicity of the Tox21 compound library against the CRE-bla cell line was tested in parallel by measuring the cell viability using CellTiter-Glo assay (Promega, Madison, WI) in the same wells.
# Tox21 Assay Protocol Summary: CRE-bla Hek 293T cells were suspended in assay medium (DMEM containing 10% dialyzed FBS, 0.1 mM NEAA, 1 mM sodium pyruvate and 25 mM HEPES) and dispensed at 2,000 cells/4 uL /well into 1536-well black wall/clear bottom plates using a Multidrop Combi (ThermoFisher Scientific, Waltham, MA) dispenser. After the assay plates were incubated at 37 C/5% CO2 for 18 hrs, 23 nL of compounds dissolved in DMSO, positive controls or DMSO only was transferred to the assay plate by a pintool workstation (Kalypsys, San Diego, CA), followed by addition of 1 uL of 1.25uM NKH477 (0.25 uM as final concentration) in assay medium using a Flying Reagent Dispenser (Aurora Discovery, San Diego, CA). The plates were incubated at 37 C and 5% CO2 for 3 hrs. Then 1 uL of LiveBLAzer B/G FRET substrate (Invitrogen, Carlsbad, CA) was added to each well using Bioraptr Flying Reagent Dispenser (FRD, Aurora Discovery, San Diego, CA). The plates were incubated at room temperature for 2 h, then fluorescence intensities were measured using an Envision plate reader (PerkinElmer, Shelton, CT) at Excitation 405nm, Emission 460nm and 530nm. The % activity was determined from the ratio of 460nm/530nm. For cell viability readout that measures cytotoxicity, 4 uL /well of CellTiter-Glo reagent was added into the assay plates using Bioraptr FRD. After 30 min incubation at room temperature, the luminescence intensity in the assay plates was measured using a ViewLux (PerkinElmer, Shelton, CT) plate reader.
# On the % scale 0 is the no-effect control and ±100 the full control effect.
Compound,"viability change, negative = cytotoxic",Potency
Cc1nnc(-c2ccccc2)c(=O)n1N,4.98%,–
O=P(OCCCl)(OCCCl)OCCCl,6.75%,–
c1nc[nH]n1,–,inactive
Clc1cccc(Cl)c1,–,inactive
CNP(=O)(OC)Oc1ccc(C(C)(C)C)cc1Cl (stereo not given),-8.52%,–
C[N+](C)(C)CCCl,6.54%,–
CC(C)N(C(=O)SC/C(Cl)=C/Cl)C(C)C,2.27%,–
CC1N=C(N)OC1c1ccccc1 (stereo not given),-1.82%,–
OC(c1ccccc1)(c1ccccc1)C1CCNCC1,0.247% [at 42.5 µM],–
Cc1ccc(OP(=O)(Oc2ccccc2)Oc2ccccc2)cc1,-7.67%,–
CC1COC2(c3ccccc3Cl)c3cc(Cl)ccc3NC(=O)CN12 (stereo not given),3.64% [at 42.5 µM],–
COC(=O)c1cncn1C(C)c1ccccc1 (stereo not given),0.0374% [at 42.5 µM],–
O=C(N[C@H]1CN2CCC1CC2)c1ccc2c(c1)OCCO2,-0.637%,–
COS(=O)(=O)OC,–,inactive
CN(C)c1nc(=O)n(C2CCCCC2)c(=O)n1C,–,inactive
N[C@@H](Cc1ccc(Oc2cc(I)c(O)c(I)c2)c(I)c1)C(=O)O,-4.38% [at 42.5 µM],–
CCCCOCCOC(C)=O,–,inactive
[O-][Cl+]O,1.66%,–
CC(C)NCC(O)c1ccccc1Cl (stereo not given),-2.97% [at 42.5 µM],–
CCC1(CC)C(=O)C=CNC1=O,-0.632% [at 42.5 µM],–

Compound,"viability change, negative = cytotoxic",Potency
c1cc[c]([Sb]([c]2ccccc2)[c]2ccccc2)cc1,-5.31%,–
[P]#[In],-2.26%,–
CN1CCN(C(=O)O[C@H]2c3nccnc3C(=O)N2c2ccc(Cl)cn2)CC1,6.3% [at 42.5 µM],–
CCCN(CCC)CCc1c[nH]c2ccccc12,-7.88%,–
COC[C@@H](NC(C)=O)C(=O)NCc1ccccc1,6.45% [at 42.5 µM],–
BrCc1ccc(Br)cc1,-9.24%,–
CC(C)[C@H](C(=O)O[C@H](C#N)c1cccc(Oc2ccccc2)c1)c1ccc(Cl)cc1,-14.6%,–
Clc1cccc(Cl)c1Cl,–,inactive
Nc1cc(Cl)cc(C(=O)O)c1Cl,–,inactive
CCC(C)c1cc([N+](=O)[O-])cc([N+](=O)[O-])c1OC(=O)C=C(C)C (stereo not given),-18%,–
C=CCO,–,inactive
Cc1nc(N)nc(N)n1,0.0165%,–
CC(=O)c1ccc(-c2ccccc2)cc1,-1.32%,–
CCCCn1cc[n+](C)c1.[Cl][Fe-]([Cl])([Cl])[Cl],-21.6%,–
COC(=O)C(c1ccccc1)C1CCCCN1 (stereo not given),-4.23%,–
C[N+](C)(C)C,–,inactive
O=C(O)CCl,–,inactive
Nc1c(Cl)c(F)nc(OCC(=O)O)c1Cl,-6.16%,–
O=C(Nc1ccccc1)Nc1cnns1,-10.4%,–
CC(C)(C#N)C(C)(C)C#N,0.35%,–
